Bioassay records as filed in PubChem BioAssay.
An excerpt weighted towards active compounds, which were near 12% of everything screened.
BAZ2B block: inhibitors of human BAZ2B bromodomain; Q9UIF8; Potency, µM (top dose mostly 114 µM), for the others: at the highest dose activity change, negative = inhibition, actives largely listed as inhibitors; AlphaScreen BAZ2B-H3K14Ac peptide displacement; hit rate 4.4% among 360,000; note: % is set by controls: 0 for no effect and ±100 for the full control effect; nearly all actives have a fitted effect of over 60% in size
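AlphaScreen displacement: compounds (up to 110uM) incubated 30 min at room temperature with a preformed 50 nM BAZ2B/50 nM biotinylated H3K14Ac peptide complex in PBS pH 7.4 with Tween-20. Donor and acceptor beads at 10 ug/mL final added, 20 min light-protected before reading.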
G9a block: G9a (human) methyltransferase inhibition. Q96KQ7. G9a H3K9 monomethylation, AlphaScreen, 2 h. Potency, µM (series often up to 102 µM), inactives show at the top dose activity, negative = inhibition, usual class: inhibitors. hit rate 8.8% among 350,000. AID 504332; note: % is set by controls: 0 for no effect and ±100 for the full control effect; nearly all actives have a fitted effect of over 75% in size
Target sequence (Q96KQ7 913-1193 limits assumed): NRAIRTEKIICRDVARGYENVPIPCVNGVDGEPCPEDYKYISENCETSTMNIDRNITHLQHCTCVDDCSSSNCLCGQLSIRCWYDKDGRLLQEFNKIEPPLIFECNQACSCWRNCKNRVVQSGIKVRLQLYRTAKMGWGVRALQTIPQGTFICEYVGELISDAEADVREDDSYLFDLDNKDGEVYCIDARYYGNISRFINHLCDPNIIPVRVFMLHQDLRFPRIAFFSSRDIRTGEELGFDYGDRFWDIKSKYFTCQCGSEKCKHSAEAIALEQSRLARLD
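Enzyme 20 nM + cpd, 15 min RT; add b-H3K9 pep 500 nM / SAM 20 uM; 2 h RT; anti-H3K9me1 Ab 0.5 ug/mL + SA donor / anti-rabbit acceptor beads 20 ug/mL each, 10 min; AlphaScreen read.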
L3MBTL1 block: L3MBTL1 (human) inhibition; AID 485360; AlphaScreen L3MBTL1–H3K9me1 peptide binding; Potency, µM (top dose mostly 57.1 µM), for inactives: top-dose activity, negative = inhibition, actives largely listed as inhibitors; hit rate 0.66% among 230,000; note: % is set by controls: 0 for no effect and ±100 for the full control effect; nearly all actives have a fitted effect of over 60% in size
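L3MBTL1 (50 nM) pre-complexed 30 min with biotinylated H3(1-15)K9me1 peptide (75 nM), then compounds added for 30 min at room temperature; AlphaScreen streptavidin donor/nickel chelate acceptor beads (10 ug/mL final) read after 30 min dark incubation.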
JMJD2A Tudor: blocks the human JMJD2A Tudor domain | Potency, µM (highest dose often 114 µM), for inactives: top-dose activity change, negative = inhibition, hits mostly inhibitors | O75164 | hit rate 4.4% among 390,000 | AlphaScreen JMJD2A-Tudor / H3K4me3 peptide binding; note: % is set by controls: 0 for no effect and ±100 for the full control effect; nearly all actives have a fitted effect of over 50% in size
HP1b binding inh: blocks HP1-beta chromodomain binding to methylated histone tails; P83916; AlphaScreen HP1-beta / biotin-H3K9me3 peptide binding; AID 540317; hit rate 0.56% among 390,000; Potency, µM (series often up to 114 µM), without a hit: top-dose activity change, negative = inhibition, actives largely listed as inhibitors; note: nearly all actives have a fitted effect of over 70% in size
Target sequence (P83916 whole entry, looked up): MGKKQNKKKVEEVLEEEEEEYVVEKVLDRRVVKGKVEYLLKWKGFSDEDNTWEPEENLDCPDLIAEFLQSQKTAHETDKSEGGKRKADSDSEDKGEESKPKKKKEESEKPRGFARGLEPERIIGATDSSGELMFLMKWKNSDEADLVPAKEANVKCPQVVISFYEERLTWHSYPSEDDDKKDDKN
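Compound inhibition of the preformed complex between 50 nM HP1-beta and 50 nM biotinylated H3K9me3 peptide was read by AlphaScreen. Buffer was PBS pH 7.4 with 0.01% Tween-20. Incubations ran 30 min at room temperature, with 10 ug/mL donor/acceptor beads.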
Sfp PPTase inh: inhibitors of Bacillus subtilis Sfp phosphopantetheinyl transferase. Q9F4F7. Biochemical Sfp PPTase activity, qHTS. Potency, µM, without a hit: largest response in the series, negative = inhibition, hits mostly inhibitors. hit rate 3.5% among 310,000. AID 1490;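 note: the enzyme is Sfp with the accession as filed and its product quenches rhodamine fluorescence; 0% = enzyme reaction without inhibitor and -100% = no enzyme wells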
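Reaction rates are the 30-min fluorescence difference (ex 525, em 598 nm) in wells containing 15 nM Sfp, 5 uM rhodamine-CoA and 12.5 uM BHQ-2-YbbR at pH 7.6 with 10 mM MgCl2.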
The depositor's hits bear a star; u = inconclusive; x = not tested or not shown; [ ] = remark or other dose. Calls come from the whole dose curve; as a rule, active = well fitted curve in the direction sought with a large enough effect; inconclusive = small, poorly fitted or top-dose-only effect, or another doubt; inactive = no such curve, though single readings can be large; an effect the other way counts as inactive or inconclusive. Potency is the fitted concentration of half-maximal effect.

SMILES	BAZ2B block	G9a block	L3MBTL1 block	JMJD2A Tudor	HP1b binding inh	Sfp PPTase inh
O=C(COc1ccc(F)cc1)NCc1ccc2c(c1)CCN2C(=O)c1ccc(F)cc1	-5%	2%[59 µM]	x	-8%	12%	x
COC(=O)c1c(SC)nc2ccccc2c1OCc1ccccc1C	211%	40%[59 µM]	x	139%	139%	x
O=C(Nc1cccc(-c2nc3cccnc3s2)c1)c1cccnc1Cl	-24%	6%	x	-17%	41%	20%
COCCCNC(=O)c1sc2nc3n(c(=O)c2c1C)CCC3	-1%	-17%[59 µM]	x	-10%	32%	x
COCCCNC(=O)Cn1c(=O)n(-c2cccc(C)c2)c(=O)c2c1c1cc(C)ccc1n2C	-1%	1%[59 µM]	x	-14%	35%	x
CC(C)Cc1nnc(NC(=O)c2cccc(S(=O)(=O)N3CCN(C)CC3)c2)s1	11%	40µM*	-2%	-4%	25%	x
CCN(CC)c1ccc(CN(C(=O)Cc2coc3ccc(C)cc23)C2CCS(=O)(=O)C2)cc1 (stereo not drawn)	10µM*	10µM*	x	u	-16%	x
CCOC(=O)c1ccc(NC(=O)c2c(-c3c(F)cccc3Cl)noc2C)cc1	-11%	-13%[59 µM]	x	-4%	45%	x
CC(=O)OCCCNc1cc(Sc2ccc(C)cc2)c2nonc2c1[N+](=O)[O-]	7%	-48%[59 µM]	-1%	u	u	11%
Nn1cc(Br)c(=O)[nH]c1=O	x	42%[59 µM]	x	x	x	-26%
CNc1ccc(Br)cc(C(=O)/C=C/c2ccc(Cl)cc2Cl)c1=O	u	35µM*	-15%	56µM*	u	14µM*
COCCNC(=O)CCSc1nc(-c2ccc3c(c2)OCO3)cc(C(F)(F)F)n1	u	0%[59 µM]	x	-5%	32%	x
Cc1ccc(-n2ncc(C(=O)NCCN3CCCC3)c2C2CCN(C(=O)OC(C)(C)C)CC2)cc1C	-2%[57.1 µM]	-33%[59 µM]	x	-22%	15%	x
Cc1cc(C)n(-c2nc3cc(Cl)ccc3nc2Nc2ccc(CC(=O)O)cc2)n1	9%	16%[59 µM]	x	-6%	54%	x
C[C@@H]1C(=O)CC2C(C)(C)CCC[C@]2(C)[C@@]1(O)CCc1ccoc1 (stereo partly drawn)	x	x	x	x	x	-16%
CCN(CC(=O)Nc1ccccc1C(F)(F)F)C(=O)C1CCC1	-4%	7%[59 µM]	4%	-9%	25%	x
Cc1ccc(C2=NC(=O)/C(=C/c3cc(O)c(O)c(Br)c3)S2)cc1	3.5µM*	2.2µM*	x	5µM*	3.2µM*	45µM*
CCN(CC)c1ccc(N=Cc2ccc([N+](=O)[O-])o2)cc1	10µM*	2.5µM*	u	40µM*	22µM*	28µM*
O=C(CC1(O)C(=O)N(CCc2ccccc2)c2ccccc21)c1ccccn1 (stereo not drawn)	-18%	u	x	-13%	13%	-8%
CCc1ccc(NC(=O)NCCc2c(C)nn(C)c2C)cc1	0%	24%[59 µM]	x	3%	36%	x
CN(C)C(=S)c1ccc(N(C)C)cc1	u	7.9µM*	-24%	-22%	u	16µM*
CSc1ccccc1C(=O)OCC(=O)N1CCCCCC1	x	x	8%	-8%	6%	x
COc1ccc(C(=O)OCC(=O)c2ccc(CNC(C)=O)s2)cc1	10%	10µM*	-1%	-8%	14%	x
COc1ccccc1N1CCN(C(=O)c2sc3nc(-c4ccc(F)cc4)cn3c2C)CC1	u	28µM*	-15%	-32%	6%	6%
Cc1ccc(-c2nc(=S)c3c(n2Cc2ccco2)CCCC3)cc1	-18%	-44%[12.7 µM]	5%	-4%	69%	-49%
Cc1oc2c(c1C(=O)c1ccccc1)C(=O)C(=O)c1ccccc1-2	45µM*	u	u	u	-29%	50µM*
CC(=O)/C(=N\Nc1ccc(Cl)cc1)Sc1nnc(-c2ccccc2)n1-c1ccccc1	-4%	6.3µM*	-1%	u	29%	-13%
Fc1ccc2[nH]c3c(NCc4ccco4)ncnc3c2c1	x	x	x	-33%	-20%	x
